# hgDAF-12 ag – activates the H. glycines DAF-12 receptor ligand-binding domain | HEK293 GAL4-hgDAF12 UAS-luciferase reporter, agonist luminescence; normalized to butyrate control | activation, % at 6.8 µM | actives 1.8% (n = 370,000) | AID 687014;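 active means activation above a cutoff set at the mean of all screened compounds plus 3 SD, cut at about 10% in these data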;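 further: 0% = DMSO wells and 100% = sodium butyrate wells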
# SMARCA2 activ – SMARCA2 function activation, primary screen; MG213 cells, MMTV-luciferase reporter, dexamethasone, overnight; AID 652017; activation, % at 9.1 µM; actives 1% (n = 370,000); in the data active means activation above about 7.8%;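 further: 0% = vehicle wells and 100% = reference activator wells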
# ssDAF-12 act – activators of S. stercoralis DAF-12 nuclear receptor; HEK293 ssDAF-12/GRIP1 lit1-tk-luc reporter, luminescence; % of 3 µM dafachronic acid response; activation, % at 6.8 µM; actives 1% (n = 370,000); AID 652126;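 active means activation above the mean over all tested compounds plus 3 SD, cut at about 0.9% in these data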;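 further: 0% = DMSO-only wells and 100% = 3 µM delta7-dafachronic acid wells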
# hcDAF12 agonist – activates DAF-12 receptor from parasite H. contortus; activation, % at 6.8 µM; HEK293 hcDAF-12 lit1-tk-luc reporter, luminescence; 0% DMSO, 100% Δ7-dafachronic acid; actives 1.4% (n = 370,000);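 active means activation above the mean of all tested compounds plus 3 SD, cut at about 5.5% in these data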;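 further: 100% = response to 3 µM Δ7-dafachronic acid high control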
# DAX1 inh – DAX1 (NR0B1) inhibition, primary screen. HEK293T StAR-luciferase reporter, SF-1/DAX-1 repression relief. actives 1.1% (n = 370,000). inhibition, % at 6.8 µM. AID 652010;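 active means inhibition above the mean over all tested compounds plus 3 SD, cut at about 3.6% in these data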;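 further: 0% = DAX-1 cells with DMSO and 100% = cells lacking DAX-1 with DMSO; higher inhibition means more luminescence from relief of DAX-1 repression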
# DAX1 conf – confirmation of human DAX1 (NR0B1) inhibitors | inhibition, % at 6.8 µM | shares compounds with DAX1 inh | actives 87% (n = 2,400) | HEK293T StAR-promoter luciferase reporter, SF-1/DAX-1 repression;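 active means inhibition above the average of every tested compound plus 3 SD, cut at about 3.8% in these data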;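 further: 0% = DAX-1 cells with DMSO and 100% = no DAX-1 control cells with DMSO; active compounds raise luminescence by relieving repression of the StAR reporter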
# Target sequence (P51843 whole entry, looked up): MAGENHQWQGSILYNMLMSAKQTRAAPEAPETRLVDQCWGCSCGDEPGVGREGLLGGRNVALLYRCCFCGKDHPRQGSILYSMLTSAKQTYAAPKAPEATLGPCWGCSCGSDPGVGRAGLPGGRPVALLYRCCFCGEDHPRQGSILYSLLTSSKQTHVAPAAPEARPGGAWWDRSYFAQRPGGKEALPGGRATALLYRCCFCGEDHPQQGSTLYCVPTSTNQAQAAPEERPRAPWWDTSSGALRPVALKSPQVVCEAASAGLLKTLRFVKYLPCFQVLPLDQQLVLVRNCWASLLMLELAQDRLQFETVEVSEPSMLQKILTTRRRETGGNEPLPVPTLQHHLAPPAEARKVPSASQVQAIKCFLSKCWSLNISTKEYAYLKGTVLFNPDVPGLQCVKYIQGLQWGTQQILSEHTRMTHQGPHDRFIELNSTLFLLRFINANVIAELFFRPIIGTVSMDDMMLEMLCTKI
# SF1 AF2mut Luc – nonselective inhibitor or artifact in SF-1 mutant DAX1 counter-screen. shares compounds with DAX1 inh. HEK293 StAR-luciferase, SF-1 AF2 mutant, luminescence. inhibition, % at 6.8 µM. actives 78% (n = 2,400);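 active means inhibition above the mean of all tested compounds plus 3 SD, cut at about 3% in these data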;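 further: 0% = DAX-1 transfected cells with DMSO and 100% = cells without DAX-1 with DMSO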
# SMARCA2 act conf – confirmation of SMARCA2 (BRM) function activators | shares compounds with SMARCA2 activ | MG213 cells, MMTV-luciferase with dexamethasone, luminescence, overnight; MG213 cells expressing E1A, Rb sequestered; DMSO wells 0%, reference activator 100% | activation, % at 9.1 µM | actives 30% (n = 3,500) | AID 652260;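 active means activation above its plate's cutoff, the mean activation of tested wells plus 3 SD, cut at about 7.9% in these data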
# VP16 Luc act – activates GAL4-VP16 luciferase, flagging SMARCA2 activator hits; shares compounds with SMARCA2 activ; HEK293 GAL4-VP16 pG5luc reporter, luciferase luminescence; scaled: DMSO wells 0%, SAHA wells 100%; activation, % at 9.1 µM; actives 41% (n = 3,500); AID 686939;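 active means activation above the solvent-only control well mean plus 3 SD, averaged across control plates, cut at about 5.2% in these data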
# LXR ag – LXR-beta agonism as hcDAF-12 counter-screen. shares compounds with hcDAF12 agonist. HEK293 Gal4-LXR tk-luc reporter, luminescence, 24 h; normalized: DMSO 0%, positive control 100%. activation, % at 6.8 µM. 3,400 tested, under 10 active. AID 743027;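 active means mean percent activation of the reporter above a cutoff set as the average over tested compounds plus their standard deviation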
# hcDAF12 conf – confirmation of H. contortus DAF-12 agonists; actives 61% (n = 3,400); activation, % at 6.8 µM; shares compounds with hcDAF12 agonist; HEK293 hcDAF-12 lit1-tk-luc reporter, luminescence; % of Δ7-dafachronic acid response;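 active means mean activation across triplicate tests above the threshold derived from the earlier primary screen, cut at about 5.5% in these data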;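 further: 0% = DMSO only wells and 100% = 3 µM Δ7-dafachronic acid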
# hgDAF12 ag – confirmation of H. glycines DAF-12 agonists. HEK293 GAL4-hgDAF12 luciferase reporter, agonist mode; percent of butyrate response. actives 80% (n = 3,300). activation, % at 6.8 µM. shares compounds with hgDAF-12 ag;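 active means mean activation over triplicate wells above the hit cutoff derived from the earlier primary screen, cut at about 11% in these data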;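 further: 0% = DMSO low control and 100% = 2 mM sodium butyrate high control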
# LXRb DAF12 ctr – LXR-beta agonism as DAF-12 counter-screen. shares compounds with hgDAF-12 ag. HEK293 Gal4-LXR luciferase reporter, 24 h. activation, % at 6.8 µM. 3,300 tested, under 10 active;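 active means mean activation of the triplicate above a set limit carried over from the primary screen, none filed active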
# * marks the source's active call; other numbers are inactive results; . = not tested or not shown; + = active, no number. Compounds with a hit are over-represented: about 4.2% of the library has one in this group of screens.
SMILES,hgDAF-12 ag,SMARCA2 activ,ssDAF-12 act,hcDAF12 agonist,DAX1 inh,DAX1 conf,SF1 AF2mut Luc,SMARCA2 act conf,VP16 Luc act,hgDAF12 ag,LXRb DAF12 ctr,others
Cc1cccc(NC(=O)c2ccc(OC3CSC3)cc2)c1,16*,5,0,3,4.8*,7.8*,4.0*,.,.,16*,1,
Oc1ccccc1C=NNc1nc2ccccc2s1,22*,-2,3.0*,16*,5.5*,11*,8.6*,.,.,19*,1,LXR ag=2;hcDAF12 conf=17*
O=C(NCCc1ccccc1)c1ccc(Sc2ccccc2Cl)c([N+](=O)[O-])c1,-1,3,-1,-1,-1,.,.,.,.,.,.,
Cc1ccc(-c2nc3ccc(C)cn3c2Cc2ccsc2)cc1,17*,4,0,5,11*,7.0*,3.0*,.,.,1,0,
CC(C)C[C@@H](CN1CCCC1CN1C(=S)NC[C@@H]1Cc1ccc(O)cc1)N1C[C@H](Cc2ccccc2)N(CC2CCCCCC2)C1=S (stereo partly specified),3,6,0,4,2,.,.,.,.,.,.,
Cc1csc(-c2nc3ccccc3n2C(C(=O)NC(C)(C)C)c2cc3ccccc3o2)c1 (stereo unspecified),16*,6,1.9*,9.4*,11*,6.6*,6.0*,.,.,18*,1,LXR ag=1;hcDAF12 conf=11*
OCc1cn(-c2ccccc2)nc1-c1cc2ccccc2o1,14*,12*,1.1*,4,5.8*,15*,12*,4,8.6*,15*,1,
CC(=O)c1ccc(NC(=O)c2ccc(C)c(Br)c2)cc1,16*,7,0,5.7*,4.9*,12*,9.4*,.,.,18*,1,
O=[N+]([O-])c1cccc(COc2ccc(CN3CCOCC3)cc2)c1,20*,3,1.4*,7.8*,7.2*,9.8*,5.5*,.,.,16*,1,LXR ag=1;hcDAF12 conf=6.6*
O=C(CCc1ccccc1)N[C@H]1[C@H](OCc2ccccc2)CCC[C@@]12C(=O)N(Cc1ccccc1)c1ccccc12,-3,-3,-1,-1,-1,.,.,.,.,.,.,
O=C(CCCCCCC(=O)Nc1ccccc1)NO,41*,-2,2.0*,12*,33*,+,-6,.,.,41*,1,LXR ag=0;hcDAF12 conf=7.0*
Cc1cc(NC(=O)c2ccc3nccnc3c2)ccc1Br,16*,2,1,5,5.6*,7.6*,4.7*,.,.,15*,1,
Cc1cccc(NC(=O)CSc2ncnc3sc4c(c23)CCCC4)c1,0,0,-1,-2,0,.,.,.,.,.,.,
CCCCOC(=O)c1ccc(N)cc1,3,7,0,-1,2,.,.,.,.,.,.,
COc1ccc(Nc2nc(C)c(C(C)=O)s2)cc1,17*,8.2*,-1,4,4.9*,5.1*,4.6*,2,10*,8,0,
O=C(Nc1ccccn1)c1ccc2c(=O)n3c(nc2c1)CCCCC3,20*,0,0,5,6.2*,7.7*,3.8*,.,.,15*,1,
